Compound activity from PubChem.
GRIN3A LBD mod: modulates the human NR3A ligand-binding domain. Tm shift relative to glycine control, % at 25 µM. NR3A LBD differential scanning fluorimetry, Tm shift; 0% = protein alone, 100% = glycine-bound protein. hit rate 2.5% among 340,000;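 active means melting temperature shift of at least 10% of the positive control shift, at one fixed dose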
MPTP block: blocks calcium-induced mitochondrial swelling. isolated mouse mitochondria, Ca2+ swelling absorbance, 30 min. hit rate 1.4% among 360,000. AID 602449. inhibition, % at 10 µM;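 active means inhibition of 50% or more, scaled per plate between neutral and stimulator controls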;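 further: 0% = DMSO wells given calcium and 100% = 1 mM EGTA wells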
rCAG binder: binds r(CAG) RNA repeats. r(CAG) RNA repeat, TO-PRO-1 dye displacement fluorescence. inhibition, % at 3 µM. hit rate 1.3% among 370,000;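 active means inhibition above the plate cutoff, the mean of all test compounds on that plate plus 3 SD, cut at about 35% in these data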;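 further: 0% = DMSO alone and 100% = 100 µM mitoxantrone as full dye displacement; higher means more dye released from RNA so lower well fluorescence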
Myeloid diff 2: compounds promoting myeloid differentiation; AID 624256; ER-HoxA9 myeloid progenitors, lysozyme-GFP differentiation, flow cytometry; hit rate 1% among 360,000; calls only at 10 µM;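 active means normalized GFP-positive differentiation at or above the plate's own cutoff, the solvent-only control mean plus 3 SD; inconclusive means no clear call, values can overlap the other calls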;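 further: cells exposed to compound for four days before flow analysis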
FAS TE block: blocks the thioesterase domain of human fatty acid synthase | inhibition, % at 15 µM | recombinant FAS-TE, OMFH fluorogenic substrate, fluorescence endpoint | AID 602261 | hit rate 0.67% among 360,000;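 active means compounds whose normalised, plate-corrected inhibition of enzyme fluorescence in the single-dose primary screen is 50% or more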;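 further: 0% = DMSO with enzyme and 100% = substrate without enzyme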
rCAG binder conf: r(CAG) RNA repeat binding, confirmation. hit rate 70% among 4,300. shares compounds with rCAG binder. TO-PRO-1 dye displacement fluorescence. inhibition, % at 3 µM;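 active means inhibition above a per-plate cutoff, the mean inhibition of sample wells plus 3 SD, cut at about 35% in these data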;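 further: loss of TO-PRO-1 fluorescence as compound displaces dye from 1x1 AA loop RNA; 0% = DMSO only wells and 100% = 100 µM mitoxantrone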
dCAG dye counter: counter-screen for rCAG RNA binders: DNA CAG dye complex inhibitors | shares compounds with rCAG binder | d(CAG) DNA oligo TO-PRO-1 dye displacement, fluorescence | inhibition, % at 3 µM | hit rate 94% among 4,300 | AID 652068;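 active means inhibition above its plate's cutoff, the mean test-well inhibition plus 3 SD, cut at about 4.8% in these data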;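 further: 0% = DNA dye mix with DMSO and 100% = 100 µM mitoxantrone; hits displace the dye from DNA and so lower well fluorescence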
dCAG dye DR: counter-screen for rCAG binders: inhibitors of DNA CAG TO-PRO-1 complex. shares compounds with rCAG binder. DNA CAG/GTC duplex TO-PRO-1 dye displacement fluorescence. IC50, µM. hit rate 20% among 250. AID 686960; in the data active means IC50 below about 10 µM
* = called active by the depositor; ! = not active in a repeat. Rows were chosen to be rich in hits. Some 5.7% of all compounds tested hit in one or more screens of this group.

CCOC(=O)c1c(NC(=O)/C=C/C(=O)O)sc(C)c1-c1ccc(Cl)cc1 was read as GRIN3A LBD mod -3.1, MPTP block 2.1, rCAG binder 45.5*, Myeloid diff 2 inactive, FAS TE block 2.0, rCAG binder conf 45.5* and dCAG dye counter 11.4*.
Screening O=C(O)C1=CCC(c2ccc(Cl)c(Cl)c2)N(S(=O)(=O)c2ccc(F)cc2)C1c1cccc(F)c1 (configuration not stated) returned MPTP block 1.2, rCAG binder 71.6*, Myeloid diff 2 inactive, rCAG binder conf 67.6* and dCAG dye counter 26.2*.
For CCN(Cc1ccccc1)S(=O)(=O)c1c(N)n(C)c(=O)n(C)c1=O the results were GRIN3A LBD mod 0.6, MPTP block -1.5, rCAG binder 52.5*, Myeloid diff 2 inactive, FAS TE block -8.0, rCAG binder conf 2.6 and dCAG dye counter 0.2.
Screening COC(=O)C[C@@H]1CC[C@H]2[C@H](COc3ccc(NC(=O)Nc4ccc(Cl)cc4)cc3C(=O)N2C)O1 returned rCAG binder 4.7.
Screening O=C1NC(=Nc2ccccc2)S/C1=C\C=C\c1ccco1 returned GRIN3A LBD mod 10.7*, MPTP block 5.2, rCAG binder 68.8*, Myeloid diff 2 inactive, FAS TE block 7.5, rCAG binder conf 61.5* and dCAG dye counter 30.5*.
O=c1[nH]nc(Cc2ccccc2)c2ccccc12 was read as GRIN3A LBD mod 1.2, MPTP block 0.4, rCAG binder -0.9, Myeloid diff 2 inactive and FAS TE block -6.9.
For O=C(O)c1ccccc1NC(c1ccccc1)c1ccc(Cl)cc1 (configuration not stated) the results were GRIN3A LBD mod -22.0, MPTP block 1.4, rCAG binder 58.2*, Myeloid diff 2 inactive, FAS TE block 6.3, rCAG binder conf 54.4*, dCAG dye counter 11.5* and dCAG dye DR >29.9.
CC1=Nc2ccccc2/C1=C\c1nc(-c2ccccc2)oc1O was read as GRIN3A LBD mod 10.2*, MPTP block 6.4, rCAG binder 60.2*, Myeloid diff 2 inactive, FAS TE block 11.8, rCAG binder conf 37.0* and dCAG dye counter 16.6*.
CCn1c(CC(=O)Nc2ccccc2F)nnc1SCC(=O)NC1=NCCS1 was read as MPTP block -2.2, rCAG binder 0.2, Myeloid diff 2 inactive and FAS TE block -8.0.
Cc1ccc(S(=O)(=O)N2C[C@H]3[C@H]4C(=O)N(Cc5ccccc5)C(=O)[C@H]4CC(=O)[C@H]3[C@@H]2c2ccccc2)cc1 was read as MPTP block 0.9, rCAG binder 16.6, Myeloid diff 2 inactive and FAS TE block 16.3.
CC(NC(=O)C=Cc1ccco1)C(=O)NC(Cc1ccccc1)C(N)=O (configuration not stated) was read as rCAG binder 5.8.
O=C(Nc1ccccc1NS(=O)(=O)c1ccc(F)cc1)C1CCC1 was read as GRIN3A LBD mod -0.4, MPTP block -1.2, rCAG binder 1.6, Myeloid diff 2 inactive and FAS TE block -3.2.
For Fc1ccc(CNc2nc3ccccc3n3cnnc23)cc1 the results were GRIN3A LBD mod 1.6, MPTP block -0.1, rCAG binder 2.0, Myeloid diff 2 inactive and FAS TE block 7.2.
`c1cn2c(NC3CCCCC3)c(-c3ccc(SC4CCCCC4)cc3)nc2cn1` gave GRIN3A LBD mod -9.0, MPTP block 1.0, rCAG binder 49.7*!, Myeloid diff 2 inactive, FAS TE block 35.1, rCAG binder conf 36.8*, dCAG dye counter 8.3* and dCAG dye DR >29.9.
`COc1ccc(OCC(=O)Nc2ccc(C(=O)Nc3ccccc3C(=O)O)cc2)cc1` gave GRIN3A LBD mod 0.6, MPTP block 1.5, rCAG binder 72.5*, Myeloid diff 2 inactive, FAS TE block -1.6, rCAG binder conf 75.4*, dCAG dye counter 30.4* and dCAG dye DR inactive.
Screening O=C1N/C(=N/S(=O)(=O)Cc2ccccc2)S/C1=C/c1ccc2c(c1)OCO2 returned GRIN3A LBD mod -9.0, MPTP block 5.2, rCAG binder 66.3*, Myeloid diff 2 inactive, FAS TE block -7.2, rCAG binder conf 56.4* and dCAG dye counter 19.0*.
For CC1CC(C)CN(c2ncc3c(n2)CC(c2ccccc2Cl)CC3=O)C1 (configuration not stated) the results were GRIN3A LBD mod -0.4, MPTP block 3.3, rCAG binder 3.7, Myeloid diff 2 inactive and FAS TE block 18.5.
